Potency data for two molecules are collected here from PubChem BioAssay AID1645849 (National Center for Advancing Translational Sciences (NCATS), 2021).

This test in a line: Comparison of Janus kinase inhibitors to block the type I interferon pathway in human skeletal muscle cells: JAK inhibition assay. The source says:
Assay Submitter: Travis B. Kinder Ph.D.
National Center for Advancing Translational Sciences (NCATS)
The family of Janus kinases (JAK1, JAK2, JAK3, TYK2) mediate signal transduction from cytokine receptors through phosphorylation and activation of intracellular signaling pathways and transcription factors. Small molecule antagonists of JAKs (jakinibs) have been developed with varying selectivity for the use in malignancies and immune regulation. […] We have assayed a library of 48 jakinibs for their ability to inhibit the JAK1/TYK2-dependent type I interferon (IFN) - major histocompatibility complex (MHC) class I pathway in human skeletal muscle cells genome-engineered to fuse a pro-luminescent HiBiT peptide to endogenous MHC class I.
The assay utilized CRISPR/Cas9 genome-engineered immortalized human myoblasts, C25cl48, where a pro-luminescent reporter HiBit was fused to the C-terminus of endogenous MHC class I allele HLA-B*08:01 (HLA-B HiBit myoblasts) (Kinder et al., 2020). […] After 24 hrs of treatment, cells were assayed by Nano-Glo HiBiT Lytic Detection System (Promega) and luminescence measured by a ViewLux 1430 Ultra HTS (Perkin Elmer). […]
7; Detector; 5 sec; Measure luminescence with ViewLux 1430 Ultra HTS (Perkin Elmer). […]

Molecules are shown by their SMILES. Results filed as inconclusive are left out. Where a call stands in place of a potency, no number is given. The source made the active and inactive calls. Calls come from the whole dose curve; as a rule, active = well fitted inhibition curve with a large enough effect in the repeat runs; inconclusive = weak or mixed curves; inactive = no such curve, though single readings can be large or run the other way.

Regarding `CC1CCCCCC(=O)c2c(O)cc(O)cc2CC(=O)O1` (configuration not stated), the Potency result was “inactive”.
To `CC(C)(O)/C=C\C(=O)[C@](C)(O)[C@H]1[C@H](O)C[C@]2(C)[C@@H]3CC=C4[C@@H](C=C(O)C(=O)C4(C)C)[C@]3(C)C(=O)C[C@@]12C` belongs 5.65 µM (active).
